# Results as given in the supplement of paper PMC6555819.
# What was measured:
# Test in all cases: PBM binding z-score (relative to random genomic background probes); higher = stronger binding; sequences stand for … in GC…GCGATTGACAGCGTAGAATGAAGG
# [1] = tested on: FXR:RXRa (NR concentration 270 nM, RXRa partner concentration 90 nM)
# Procedure, shortened: (§1)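 For binding z-scores, the reference was random background probes on custom Agilent 4×180K protein-binding microarrays. These arrays were incubated 1 h with ligand-free nuclear receptor dimers in PBS pH 7.4, 2% milk, 0.02% Triton X-100, 1 mM DTT, 0.2 mg/mL BSA and 0.4 mg/ml salmon testes DNA. Fluorescence was scanned after antibody detection of each partner (one per run) and regression-normalized.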
# [2] = tested on: LXRa:RXRa (NR concentration 270 nM, RXRa partner concentration 90 nM)
# Procedure, shortened: as §1
# [3] = tested on: LXRa homodimer (NR concentration 270 nM)
# Procedure, shortened: as §1
# [4] = tested on: LXRb:RXRa (NR concentration 270 nM, RXRa partner concentration 90 nM)
# Procedure, shortened: as §1
# [5] = tested on: LXRb homodimer (NR concentration 270 nM)
# Procedure, shortened: as §1
# [6] = tested on: PPARa:RXRa (NR concentration 270 nM, RXRa partner concentration 90 nM)
# Procedure, shortened: as §1
# [7] = tested on: PPARg:RXRa (NR concentration 180 nM, RXRa partner concentration 90 nM)
# Procedure, shortened: as §1
# [8] = tested on: PPARg:RXRa 270nM:90nM, anti-RXR (NR concentration 270 nM, RXRa partner concentration 90 nM)
# Procedure, shortened: as §1
# [9] = tested on: PPARg:RXRa 30nM:10nM, anti-RXR (NR concentration 30 nM, RXRa partner concentration 10 nM)
# Procedure, shortened: as §1
# [10] = tested on: PPARg:RXRa 90nM:30nM, anti-RXR (NR concentration 90 nM, RXRa partner concentration 30 nM)
# Procedure, shortened: as §1
# [11] = tested on: PPARg:RXRa DBDmut IVT, anti-RXR (DBD mutation: RXRa K156A/R161A, NR concentration 270 nM, RXRa partner concentration 90 nM)
# Procedure, shortened: as §1
# [12] = tested on: PPARg:RXRa IVT, anti-PPARg (NR concentration 270 nM, RXRa partner concentration 90 nM)
# Procedure, shortened: as §1
# [13] = tested on: PPARg DBDmut:RXRa IVT, anti-PPARg (DBD mutation: PPARg1 K132A/R137A, NR concentration 270 nM, RXRa partner concentration 90 nM)
# Procedure, shortened: as §1
# [14] = tested on: PPARg DBDmut IVT, anti-PPARg (DBD mutation: PPARg1 K132A/R137A, NR concentration 270 nM)
# Procedure, shortened: as §1
# [15] = tested on: PPARg homodimer (NR concentration 180 nM)
# Procedure, shortened: as §1
# [16] = tested on: PXR:RXRa (NR concentration 270 nM, RXRa partner concentration 90 nM)
# Procedure, shortened: as §1
# [17] = tested on: PXR homodimer (NR concentration 270 nM)
# Procedure, shortened: as §1
# [18] = tested on: RARa:RXR (NR concentration 270 nM, RXRa partner concentration 90 nM)
# Procedure, shortened: as §1
# [19] = tested on: RARa homodimer (NR concentration 270 nM)
# Procedure, shortened: as §1
# [20] = tested on: RARb:RXRa (NR concentration 270 nM, RXRa partner concentration 90 nM)
# Procedure, shortened: as §1
Sequence,PBM binding z-score [1],PBM binding z-score [2],PBM binding z-score [3],PBM binding z-score [4],PBM binding z-score [5],PBM binding z-score [6],PBM binding z-score [7],PBM binding z-score [8],PBM binding z-score [9],PBM binding z-score [10],PBM binding z-score [11],PBM binding z-score [12],PBM binding z-score [13],PBM binding z-score [14],PBM binding z-score [15],PBM binding z-score [16],PBM binding z-score [17],PBM binding z-score [18],PBM binding z-score [19],PBM binding z-score [20]
CCTACTGGGCCATTCAGAAGTCATTGATCATATG,-0.391,-0.415,-0.186,-0.497,-0.171,0.968,0.302,0.341,-0.166,-0.00895,4.43,3.36,-0.17,-0.487,0.0197,-0.557,-0.689,-0.413,0.126,0.115
TCTTGTAGATCAACAGAAGGTTAAGAAAGATCGA,0.396,1.11,0.0845,0.953,-0.0831,1.27,0.104,1.35,2.82,2.04,2.05,0.787,0.882,0.062,-0.0281,0.812,0.0567,0.954,-0.338,0.701
AGAACGAGGGCACGCTGAGTTGATAGGAGAGTAG,0.875,0.502,-0.34,0.213,-0.689,2.07,2.14,1.82,0.367,1.14,3.83,3.7,0.653,0.276,0.451,1.1,0.0753,0.906,-0.652,2.37
ATCTCAAGGTAACAAGTTCAGTGAAAGAGAGGAC,1.2,1.29,0.665,0.971,0.9,1.4,0.619,1.08,0.731,1.03,0.525,1.3,1.3,1.1,1.41,1.88,2.27,1.33,1.14,2.08
TGAATGAGGTTATAAGTTCAGGGAACGTTGCAAA,2.81,2.69,0.29,1.88,-0.136,3.66,2.09,3.38,1.55,2.71,1.14,1.78,0.562,0.599,1.97,3.24,1.46,3.81,0.0281,2.87
AATACAGGGTCATCGTAGGCCAGCGTACGCACAG,7.47,6.19,2.61,4.66,1.23,6.28,6.7,5.95,2.73,4.61,2.7,4.3,1.13,2.04,1.67,4.77,0.406,4.77,0.478,4.55
CCTCGCAGGACAACAGGAGGTCAGAGCTGCCAGA,0.787,1.63,1.92,1.05,-0.469,1.73,0.326,-0.0198,-0.833,-0.445,-0.0217,0.0775,-0.749,-0.93,1.52,1.89,0.261,2.26,-0.0612,2.28
TCATATAAGTAAAGGTGAAAGTCGAACGATATGA,1,1.25,-0.151,1.26,-0.205,2.77,1.98,2.93,3.99,3.46,2.2,1.58,1.17,1.46,0.731,0.97,0.241,1.59,0.59,1.99
TCTGCTAGGACAGTTGGTCAGCTAACGAGCTGCC,-0.435,-0.527,-0.541,-0.91,-0.315,-0.722,-0.522,-0.161,0.654,0.296,0.464,0.0709,-0.543,-0.756,-1.29,-0.745,-1.05,-0.557,-1.03,0.346
TCTACTAGGTCAACGATGGTCAGCTAATCTGCTA,3.61,3.2,0.626,2.29,0.75,4.36,6.19,6.03,4.97,5.88,7.66,7.96,1.25,1.79,1.93,1.93,0.246,2.54,1.28,4.23
GCGACTGGGGCAAAGCAGGTTAGCATAAGGTTGG,0.494,-0.573,-0.598,-0.43,-1.24,0.977,1.14,0.948,-0.509,0.412,4.21,3.26,-0.633,-1.6,-0.037,-0.216,-0.676,0.00756,-0.55,0.773
CCTGACGGGTCACGAGGTTATAGCACGACGAGCG,5.64,4.17,0.355,3.29,-0.286,5.34,5.73,5.6,1.87,3.91,2.13,3.75,0.388,0.539,3.04,4.13,0.0429,5.48,1.05,4.32
CCGACTGGGGCAGAAAGGTTACTATACCATCCGG,-0.369,-0.0108,-0.29,0.722,-1.04,1.5,1.63,2.14,0.485,1.52,2.21,1.68,-0.665,-1.26,0.373,0.533,-0.207,1.18,-0.156,1.53
ATCGAAAGGACGACGAGGTGAGTATACACCGTTT,0.179,-0.132,-0.204,-0.324,-0.355,-0.0942,1.08,-0.0154,0.318,0.299,-0.481,0.315,0.774,0.683,-0.198,-0.109,-0.293,0.0451,0.198,1.1
